Inconclusive results are not listed. Activity calls are given as the source filed them. How the source made its calls, unless noted: active means hit-call score of the fitted dose curve at least 0.9, where 1 is the maximum; inactive means score below 0.9.
Assays:
[1] = read-out: Monokine induced gamma interferon (MIG), CXCL9 (gene 4283); experiment: BSK_3C_MIG: BioMAP Diversity Plus: 3C Assay for Monokine induced gamma interferon (MIG) Biomarker Activity (AID 2283021); settings: primary human endothelial cells (HUVEC); actives raise or lower the signal
In short: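 Primary human umbilical vein endothelial cells in the 3C system were exposed to chemical for 24 h, after which MIG was quantified by ELISA. Activity was fitted bidirectionally against DMSO as negative control and baseline.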

[2] = target: human Vitamin D Receptor (VDR), VDR (gene 7421) (UniProt P11473); experiment: ATG_VDR_TRANS: Attagene TRANS-FACTORIAL HepG2 Assay for human Vitamin D Receptor (VDR) (AID 2283022; active means hit-call score of the fitted dose curve at least 0.9, where 1 is the maximum)
Sequence of human Vitamin D Receptor (VDR), VDR (gene 7421) (P11473 whole entry, looked up, the tested form may be a part): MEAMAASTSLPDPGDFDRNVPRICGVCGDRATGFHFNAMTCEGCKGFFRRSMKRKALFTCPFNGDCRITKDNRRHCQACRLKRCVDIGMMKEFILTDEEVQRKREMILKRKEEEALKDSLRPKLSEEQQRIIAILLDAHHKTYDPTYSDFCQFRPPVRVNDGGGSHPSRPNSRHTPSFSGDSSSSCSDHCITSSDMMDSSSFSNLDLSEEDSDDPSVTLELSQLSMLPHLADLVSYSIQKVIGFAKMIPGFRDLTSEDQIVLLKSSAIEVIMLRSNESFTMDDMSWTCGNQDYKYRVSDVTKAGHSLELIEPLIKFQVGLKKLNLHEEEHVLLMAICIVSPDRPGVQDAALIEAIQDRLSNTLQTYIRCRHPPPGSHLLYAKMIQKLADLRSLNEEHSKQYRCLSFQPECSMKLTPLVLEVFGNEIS
In short: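 HepG2 cells were transiently transfected with GAL4-UAS reporter units and a chimeric VDR-Gal4 construct, then dosed for 24 hours. Reporter mRNA was quantified by RT-PCR, fluorescent labeling, HpaI digestion and capillary electrophoresis; gain of signal analysed vs DMSO.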

[3] = BSK_3C_SRB: Viability Assessment in the BioMAP Diversity Plus: 3C Assay (AID 2283023); settings: primary human endothelial cells (HUVEC);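 further: fitted both ways against DMSO so a hit may be signal rise or drop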
In short: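 Human umbilical vein endothelial cells in the 3C system, treated 24 h. Total protein measured by 0.1% sulforhodamine B staining after 10% TCA fixation, read at 560 nm; bidirectional fit versus DMSO.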

[4] = read-out: Matrix Metallopeptidase 1 (MMP1), MMP1 (gene 4312); experiment: BSK_BE3C_MMP1: BioMAP Diversity Plus: BE3C Assay for Matrix Metallopeptidase 1 (MMP1) Biomarker Activity (AID 2283024); settings: primary human bronchial epithelial cells; actives raise or lower the signal
In short: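 Primary human bronchial epithelial cells were dosed with test chemicals, and MMP1 levels were measured by ELISA 24 h later. Data were fitted bidirectionally against DMSO as the negative control and activity baseline.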

[5] = BSK_3C_Vis: BioMAP Diversity Plus: 3C Assay for Morphology Visualization (AID 2283025); settings: primary human endothelial cells (HUVEC);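 further: fitted both ways so gain or loss versus DMSO counts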
In short: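 Human umbilical vein endothelial cells in the 3C system were imaged by light microscopy 24 h after chemical dosing to record cell morphology. Activity was fitted bidirectionally against DMSO as negative control and baseline; the endpoint serves as a background control.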

[6] = read-out: Pselectin, SELP (gene 6403); experiment: BSK_4H_Pselectin: BioMAP Diversity Plus: 4H Assay for Pselectin Biomarker Activity (AID 2283026); settings: primary human endothelial cells (HUVEC); actives raise or lower the signal
In short: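 Primary human umbilical vein endothelial cells were exposed to test chemical for 24 h, then cell-surface P-selectin was quantified by ELISA. Activity was fitted bidirectionally against DMSO as negative control and baseline.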

[7] = BSK_4H_SRB: Viability Assessment in the BioMAP Diversity Plus: 4H Assay (AID 2283027); settings: primary human endothelial cells (HUVEC);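 further: cells exposed to compound for 24 h before staining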;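 on AC50: curves fitted both ways versus DMSO so AC50 may be loss or gain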
In short: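 Human umbilical vein endothelial cells were dosed with chemical and, after 24 h, fixed with 10% TCA, stained with 0.1% sulforhodamine B, and read at 560 nm to give total protein as a cytotoxicity measure. Bidirectional fitting relative to DMSO control.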

[8] = BSK_BE3C_SRB: Viability Assessment in the BioMAP Diversity Plus: BE3C Assay (AID 2283028); settings: primary human bronchial epithelial cells
In short: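 Human bronchial epithelial primary cells in confluent culture, 24 h after chemical dosing; total protein by 0.1% SRB staining after 10% TCA fixation, read at 560 nm. Bidirectional fitting versus DMSO baseline.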

[9] = read-out: Thrombomodulin, THBD (gene 7056); experiment: BSK_3C_Thrombomodulin: BioMAP Diversity Plus: 3C Assay for Thrombomodulin Biomarker Activity (AID 2283029); settings: primary human endothelial cells (HUVEC); actives raise or lower the signal
In short: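 Primary human umbilical vein endothelial cells (3C system) were exposed to chemical for 24 h, then thrombomodulin levels were measured by ELISA. Activity was fitted bidirectionally against the DMSO negative control as baseline.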

[10] = read-out: Urokinase-type plasminogen activator receptor (uPAR), PLAUR (gene 5329); experiment: BSK_4H_uPAR: BioMAP Diversity Plus: 4H Assay for Urokinase-type plasminogen activator receptor (uPAR) Biomarker Activity (AID 2283030); settings: primary human endothelial cells (HUVEC); actives raise or lower the signal
In short: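 Human umbilical vein endothelial cells in the 4H system, 24 h after chemical dosing. Cell-surface uPAR measured by ELISA, fitted in both directions versus DMSO; cytotoxicity checked by SRB total protein in parallel cultures.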

[11] = read-out: Vascular endothelial growth factor receptor 2 (Homo sapiens) (UniProt P35968); experiment: BSK_4H_VEGFRII: BioMAP Diversity Plus: 4H Assay for Vascular endothelial growth factor receptor 2 (VEGFR2) Biomarker Activity (AID 2283031); settings: primary human endothelial cells (HUVEC); actives raise or lower the signal
In short: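 Primary human umbilical vein endothelial cells (4H system), 24 h exposure; cell-surface VEGFR2 measured by ELISA. Bidirectional fitting versus DMSO; cytotoxicity checked in parallel by SRB total-protein staining.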

[12] = read-out: Human Leukocyte Antigen - DR isotype (HLADR), HLA-DRA (gene 3122); experiment: BSK_BE3C_HLADR: BioMAP Diversity Plus: BE3C Assay for Human Leukocyte Antigen - DR isotype (HLADR) Biomarker Activity (AID 2283032); settings: primary human bronchial epithelial cells; actives raise or lower the signal
In short: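 Human primary bronchial epithelial cells in the BE3C system were exposed to chemicals for 24 h, after which HLA-DR levels were quantified by ELISA. Activity was fitted bidirectionally, gain or loss of signal, against DMSO as negative control and baseline.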

[13] = read-out: Interferon-gamma inducible Protein 10 (IP10), CXCL10 (gene 3627); experiment: BSK_BE3C_IP10: BioMAP Diversity Plus: BE3C Assay for Interferon-gamma inducible Protein 10 (IP10) Biomarker Activity (AID 2283034); settings: primary human bronchial epithelial cells; actives raise or lower the signal
In short: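 Human primary bronchial epithelial cells were exposed to chemicals for 24 hours, after which IP-10 levels were measured by ELISA. Data were fitted bidirectionally against DMSO, which served as the negative control and activity baseline.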

[14] = read-out: Monokine induced gamma interferon (MIG), CXCL9 (gene 4283); experiment: BSK_BE3C_MIG: BioMAP Diversity Plus: BE3C Assay for Monokine induced gamma interferon (MIG) Biomarker Activity (AID 2283035); settings: primary human bronchial epithelial cells; actives raise or lower the signal;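 further: MIG protein measured by ELISA in BE3C cultures after 24 h of dosing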
In short: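 ELISA read-out of MIG in human lung bronchial epithelial primary cultures, 24 h post-dosing. Bidirectional curve fit vs DMSO baseline.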

[15] = read-out: Transforming growth factor beta 1 (TGFb1), TGFB1 (gene 7040); experiment: BSK_BE3C_TGFb1: BioMAP Diversity Plus: BE3C Assay for Transforming growth factor beta 1 (TGFb1) Biomarker Activity (AID 2283036); settings: primary human bronchial epithelial cells; actives raise or lower the signal
In short: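 Human primary bronchial epithelial cells (BE3C system) were dosed with chemical and TGF-b1 levels measured by ELISA at 24 h. Activity was fitted bidirectionally relative to DMSO negative control as baseline.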

[16] = read-out: Plasminogen activator inhibitor-1 (PAI1), SERPINE1 (gene 5054); experiment: BSK_BE3C_PAI1: BioMAP Diversity Plus: BE3C Assay for Plasminogen activator inhibitor-1 (PAI1) Biomarker Activity (AID 2283037); settings: primary human bronchial epithelial cells; actives raise or lower the signal
In short: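 Human primary bronchial epithelial cells were exposed to chemical for 24 h, then PAI-1 was quantified by ELISA. Activity was fitted bidirectionally relative to the DMSO negative control baseline.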

[17] = read-out: urokinase plasminogen activator (uPA), PLAU (gene 5328); experiment: BSK_BE3C_uPA: BioMAP Diversity Plus: BE3C Assay for urokinase plasminogen activator (uPA) Biomarker Activity (AID 2283038); settings: primary human bronchial epithelial cells; actives raise or lower the signal;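 further: uPA protein level quantified by ELISA in cell cultures; uPA read one day after compound addition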
In short: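 Primary human bronchial epithelial cells, uPA measured by ELISA 24 h after dosing. Bidirectional change relative to DMSO; cytotoxicity checked in parallel cultures by sulforhodamine B total-protein staining.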

[18] = read-out: Interleukin-8 (IL8), CXCL8 (gene 3576); experiment: BSK_3C_IL8: BioMAP Diversity Plus: 3C Assay for Interleukin-8 (IL8) Biomarker Activity (AID 2283020); settings: primary human endothelial cells (HUVEC); actives raise or lower the signal
In short: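 Primary human umbilical vein endothelial cells (3C system) were exposed to test chemical for 24 h, then IL-8 was quantified by ELISA. Responses were fitted bidirectionally against DMSO vehicle as baseline.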

[19] = read-out: Urokinase-type plasminogen activator receptor (uPAR), PLAUR (gene 5329); experiment: BSK_BE3C_uPAR: BioMAP Diversity Plus: BE3C Assay for Urokinase-type plasminogen activator receptor (uPAR) Biomarker Activity (AID 2283039); settings: primary human bronchial epithelial cells; actives raise or lower the signal;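 further: cells exposed to compound for one day before measurement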
In short: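 Primary human bronchial epithelial cells were dosed with chemical and harvested 24 h later; uPAR was quantified by ELISA. Activity was fitted bidirectionally against DMSO as negative control and baseline.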

[20] = read-out: Vascular cell adhesion molecule 1 (VCAM1), VCAM1 (gene 7412); experiment: BSK_4H_VCAM1: BioMAP Diversity Plus: 4H Assay for Vascular cell adhesion molecule 1 (VCAM1) Biomarker Activity (AID 2283033); settings: primary human endothelial cells (HUVEC); actives raise or lower the signal;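 further: cell-surface VCAM-1 protein measured by ELISA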
In short: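 Primary human umbilical vein endothelial cells were exposed to chemicals for 24 h, after which VCAM-1 was quantified by ELISA. Responses were fitted bidirectionally against DMSO as negative control and activity baseline.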

Measured: AC50

CCCOc1ccc(S(=O)(=O)N2CCN(CC)CC2)cc1-c1nc2c(CC)n(Cc3ccccn3)nc2c(=O)[nH]1
inactive: [1] | [2] | [3] | [4] | [5] | [6] | [7] | [8] | [9] | [10] | [11] | [12] | [13] | [14] | [15] | [16] | [17]

O=C(O)c1cccc(C[C@@H]2COc3ccc(OCc4nc5cc(F)ccc5s4)cc3[C@@H]2O)c1
inactive: [18] | [1] | [3] | [4] | [5] | [6] | [7] | [8] | [9] | [10] | [11] | [12] | [13] | [14] | [15] | [16] | [17] | [19]

CC(=O)c1ccccc1
inactive: [18] | [1] | [3] | [4] | [5] | [6] | [7] | [8] | [9] | [10] | [11] | [12] | [13] | [14] | [15] | [16] | [17] | [19]

CCOC(N)=O
inactive: [18] | [1] | [3] | [4] | [6] | [7] | [8] | [9] | [10] | [11] | [12] | [20] | [14] | [15] | [16] | [17] | [19]

CC(C)CC(C)O (configuration not stated)
inactive: [18] | [1] | [3] | [4] | [5] | [6] | [7] | [8] | [9] | [10] | [11] | [12] | [13] | [14] | [15] | [16] | [17]

CCCCN1C(=O)[C@@H]([C@H](O)C2CCCCC2)NC(=O)C12CCN(Cc1ccc(Oc3ccc(C(=O)O)cc3)cc1)CC2
inactive: [18] | [1] | [4] | [6] | [8] | [9] | [11] | [12] | [14] | [15] | [16] | [17] | [19]
active: [3] 27.3 µM | [5] 39 µM | [7] 23.6 µM | [10] 20 µM

CCCCOC(=O)c1ccccc1
inactive: [18] | [1] | [3] | [4] | [6] | [7] | [8] | [9] | [10] | [11] | [12] | [14] | [15] | [16] | [17] | [19]

COS(C)(=O)=O
inactive: [1] | [2] | [3] | [4] | [6] | [7] | [8] | [9] | [10] | [11] | [12] | [20] | [13] | [14] | [15] | [16] | [17]

CCCCCCCC/C=C\CCCCCCCC(=O)OC[C@@H](O)[C@H]1OC[C@H](O)[C@H]1O
inactive: [1] | [2] | [3] | [4] | [5] | [6] | [7] | [8] | [9] | [10] | [11] | [12] | [20] | [13] | [14] | [15] | [16] | [17] | [19]

c1ccc2cc3ccccc3cc2c1
inactive: [1] | [2] | [3] | [4] | [5] | [6] | [7] | [8] | [9] | [10] | [11] | [12] | [20] | [13] | [14] | [15] | [16] | [17]

O=S(=O)(O)c1ccc(N=Nc2c(O)ccc3cc(S(=O)(=O)O)ccc23)cc1
inactive: [1] | [2] | [3] | [4] | [5] | [6] | [7] | [8] | [9] | [10] | [11] | [12] | [14] | [15] | [16] | [17]

C[C@@H](Oc1ccc(CNC(=O)c2cccnc2Oc2ccc3c(c2)OCO3)c(F)c1)C(=O)O
inactive: [1] | [3] | [4] | [6] | [7] | [8] | [9] | [10] | [11] | [12] | [13] | [14] | [15] | [16] | [17] | [19]

CCCC(CCC)C(=O)O
inactive: [1] | [2] | [3] | [4] | [6] | [7] | [8] | [9] | [10] | [11] | [12] | [20] | [14] | [15] | [16] | [17]

NC(=O)N1c2ccccc2C=Cc2ccccc21
inactive: [1] | [3] | [4] | [6] | [7] | [8] | [9] | [10] | [11] | [12] | [14] | [15] | [16] | [17] | [19]

FC(F)=C(F)C(F)(F)C(F)(F)C(F)(F)C(F)(F)C(F)(F)C(F)(F)F
inactive: [1] | [2] | [3] | [4] | [6] | [7] | [8] | [9] | [10] | [11] | [12] | [14] | [16] | [17] | [19]

Reference: PubChem BioAssay (EPA / NIEHS)
